Inconclusive results are not listed. The source made the active and inactive calls. How the source made its calls, unless noted: active means hit-call score of the fitted dose curve at least 0.9, where 1 is the maximum; inconclusive means response in the unintended direction; inactive means score below 0.9.
Legend:
[1] = target: human Peripheral-type Benzodiazepine Receptor (PBR), TSPO (gene 706) (UniProt P30536); assay: NVS_MP_hPBR: NovaScreen (NVS) Membrane Protein Assay for human Peripheral-type Benzodiazepine Receptor (PBR) (AID 2283331);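 further: hits reduce radioligand binding relative to DMSO baseline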
human Peripheral-type Benzodiazepine Receptor (PBR), TSPO (gene 706), sequence (P30536 whole entry, looked up): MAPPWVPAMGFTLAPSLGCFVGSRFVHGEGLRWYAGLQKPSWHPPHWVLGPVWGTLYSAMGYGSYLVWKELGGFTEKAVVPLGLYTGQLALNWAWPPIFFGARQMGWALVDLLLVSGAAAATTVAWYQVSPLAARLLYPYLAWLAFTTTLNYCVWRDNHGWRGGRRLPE
In short: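 Cell-free radioligand displacement, human colonic membranes, 1 h exposure. Filter radiodetection read-out. Single-concentration duplicates (25 uM), then concentration-response for actives; DMSO negative control.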

[2] = target: rat Peripheral-type Benzodiazepine Receptor (PBR), Tspo (gene 24230) (UniProt P16257); assay: NVS_MP_rPBR: NovaScreen (NVS) Membrane Protein Assay for rat Peripheral-type Benzodiazepine Receptor (PBR) (AID 2283335)
rat Peripheral-type Benzodiazepine Receptor (PBR), Tspo (gene 24230), sequence (P16257 whole entry, looked up): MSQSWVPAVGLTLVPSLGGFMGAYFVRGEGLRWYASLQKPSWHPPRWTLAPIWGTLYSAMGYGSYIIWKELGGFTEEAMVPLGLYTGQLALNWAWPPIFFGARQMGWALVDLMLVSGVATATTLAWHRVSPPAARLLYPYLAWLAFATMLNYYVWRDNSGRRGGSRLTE
In short: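 Single-concentration duplicate screening at 25 uM preceded concentration-series retesting of actives. Binding of a specific radioligand to rat kidney membrane PBR was read by filtration radiodetection after 1 h, with plate-wise positive and negative controls.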

[3] = target: rat Glutamate, MK-801 Agonist Site (GluNMDA_MK801), Grin1 (gene 24408) (UniProt P35439); assay: NVS_LGIC_rGluNMDA_MK801_Agonist: NovaScreen (NVS) Ligand-Gated Ion Channel Assay for rat Glutamate, MK-801 Agonist Site (GluNMDA_MK801) (AID 2283340)
In short: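 Rat forebrain membrane preparation; MK-801-site radioligand binding read by filtration and scintillation after 1.5 h. Single-point 25 uM duplicate screen, followed by singleton concentration series to 50 uM max; DMSO baseline.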

[4] = test system: NCBI gene 100848466; assay: NVS_NR_bPR: NovaScreen (NVS) Nuclear Receptor Binding Assay for bovine Progextron Receptor (PR) (AID 2283343);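 further: actives lower bound radioligand signal below DMSO meaning displacement of the label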
In short: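 Scintillation counts of bound radioligand were read 18 hours after chemical addition to membranes extracted from bovine uterus. Displacement was scored as loss of signal relative to DMSO controls. Screening began at 25 uM in duplicate.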

[5] = target: chimpanzee Androgen Receptor (AR), AR (gene 747460) (UniProt O97775); assay: NVS_NR_cAR: NovaScreen (NVS) Nuclear Receptor Binding Assay for chimpanzee Androgen Receptor (AR) (AID 2283346);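 further: radioligand displacement from AR measured by scintillation counting in a cell-free assay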
chimpanzee Androgen Receptor (AR), AR (gene 747460), sequence (O97775 whole entry, looked up): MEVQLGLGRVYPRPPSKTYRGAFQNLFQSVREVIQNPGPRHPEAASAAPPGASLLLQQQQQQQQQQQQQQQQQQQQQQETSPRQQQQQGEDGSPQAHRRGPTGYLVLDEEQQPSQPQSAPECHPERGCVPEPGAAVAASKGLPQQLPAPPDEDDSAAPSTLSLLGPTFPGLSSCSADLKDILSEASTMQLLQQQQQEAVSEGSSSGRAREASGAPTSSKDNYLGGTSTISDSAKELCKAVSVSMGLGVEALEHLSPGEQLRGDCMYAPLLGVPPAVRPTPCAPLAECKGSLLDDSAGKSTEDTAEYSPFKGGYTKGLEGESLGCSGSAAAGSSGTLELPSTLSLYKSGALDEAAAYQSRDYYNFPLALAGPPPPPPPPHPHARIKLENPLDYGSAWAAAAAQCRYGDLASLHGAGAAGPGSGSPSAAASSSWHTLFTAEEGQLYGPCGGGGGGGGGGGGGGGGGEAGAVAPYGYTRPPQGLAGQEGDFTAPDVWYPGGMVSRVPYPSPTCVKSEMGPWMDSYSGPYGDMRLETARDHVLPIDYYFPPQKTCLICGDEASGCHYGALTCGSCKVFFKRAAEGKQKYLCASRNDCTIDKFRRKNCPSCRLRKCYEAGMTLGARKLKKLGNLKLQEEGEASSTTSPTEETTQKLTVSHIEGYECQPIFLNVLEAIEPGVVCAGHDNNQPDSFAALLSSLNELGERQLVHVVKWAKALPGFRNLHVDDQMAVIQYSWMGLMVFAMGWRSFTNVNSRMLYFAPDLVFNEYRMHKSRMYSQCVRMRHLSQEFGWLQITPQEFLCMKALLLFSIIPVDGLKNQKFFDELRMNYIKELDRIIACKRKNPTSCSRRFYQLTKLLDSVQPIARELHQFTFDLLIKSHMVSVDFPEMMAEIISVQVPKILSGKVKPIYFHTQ
In short: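 Radioligand binding to chimpanzee AR expressed in Sf9/Sf21 cells, cell-free, measured 72 h after dosing by lysate-based scintillation counting. Loss of signal vs DMSO; initial duplicate screen at 25 uM, actives retested in concentration series.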

[6] = target: human Serotonin, 5-Hydroxytryptamine Receptor 3 (5HT3), HTR3A (gene 3359) (UniProt P46098); assay: NVS_LGIC_h5HT3: NovaScreen (NVS) Ligand-Gated Ion Channel Assay for human Serotonin, 5-Hydroxytryptamine Receptor 3 (5HT3) (AID 2283325)
In short: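 Initially tested at 25 uM in duplicate, then up to 50 uM in concentration-response for actives, compounds competed with a radioligand for HEK293-derived human 5-HT3 receptor. Bound counts were measured by filtration and scintillation at 1 h; loss of signal versus DMSO.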

[7] = target: bovine Estrogen Receptor (ER), ESR1 (gene 407238) (UniProt P49884); assay: NVS_NR_bER: NovaScreen (NVS) Nuclear Receptor Binding Assay for bovine Estrogen Receptor (ER) (AID 2283345);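 further: actives lower the bound radioligand count which means they displace the ER ligand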
bovine Estrogen Receptor (ER), ESR1 (gene 407238), sequence (P49884 whole entry, looked up): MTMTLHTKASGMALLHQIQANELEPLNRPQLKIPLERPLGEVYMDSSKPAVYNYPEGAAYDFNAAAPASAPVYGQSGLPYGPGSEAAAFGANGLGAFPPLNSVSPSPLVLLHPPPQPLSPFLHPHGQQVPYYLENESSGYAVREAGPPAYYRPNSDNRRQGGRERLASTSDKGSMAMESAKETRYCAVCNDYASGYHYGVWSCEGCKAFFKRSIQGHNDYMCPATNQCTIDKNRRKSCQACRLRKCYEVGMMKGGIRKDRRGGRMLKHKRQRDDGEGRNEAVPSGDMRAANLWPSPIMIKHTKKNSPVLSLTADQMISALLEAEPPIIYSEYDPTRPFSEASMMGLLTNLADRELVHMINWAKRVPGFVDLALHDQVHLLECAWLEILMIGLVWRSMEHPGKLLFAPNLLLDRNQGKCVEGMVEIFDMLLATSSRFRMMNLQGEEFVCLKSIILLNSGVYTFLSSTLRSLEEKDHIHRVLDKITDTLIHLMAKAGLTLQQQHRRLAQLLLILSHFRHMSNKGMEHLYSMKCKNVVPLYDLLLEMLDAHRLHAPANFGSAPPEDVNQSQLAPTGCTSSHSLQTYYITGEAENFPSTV
In short: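 Cell-free radioligand binding with receptor from bovine uterine membranes, read by scintillation counting 18 h after dosing. Loss of specific binding was scored against DMSO; primary screen at 25 uM in duplicate, actives then run as concentration series.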

[8] = target: Estrogen receptor (Homo sapiens) (UniProt P03372); assay: NVS_NR_hER: NovaScreen (NVS) Nuclear Receptor Binding Assay for human Estrogen Receptor (ER) (AID 2283348)
Estrogen receptor (Homo sapiens), sequence (P03372 whole entry, looked up): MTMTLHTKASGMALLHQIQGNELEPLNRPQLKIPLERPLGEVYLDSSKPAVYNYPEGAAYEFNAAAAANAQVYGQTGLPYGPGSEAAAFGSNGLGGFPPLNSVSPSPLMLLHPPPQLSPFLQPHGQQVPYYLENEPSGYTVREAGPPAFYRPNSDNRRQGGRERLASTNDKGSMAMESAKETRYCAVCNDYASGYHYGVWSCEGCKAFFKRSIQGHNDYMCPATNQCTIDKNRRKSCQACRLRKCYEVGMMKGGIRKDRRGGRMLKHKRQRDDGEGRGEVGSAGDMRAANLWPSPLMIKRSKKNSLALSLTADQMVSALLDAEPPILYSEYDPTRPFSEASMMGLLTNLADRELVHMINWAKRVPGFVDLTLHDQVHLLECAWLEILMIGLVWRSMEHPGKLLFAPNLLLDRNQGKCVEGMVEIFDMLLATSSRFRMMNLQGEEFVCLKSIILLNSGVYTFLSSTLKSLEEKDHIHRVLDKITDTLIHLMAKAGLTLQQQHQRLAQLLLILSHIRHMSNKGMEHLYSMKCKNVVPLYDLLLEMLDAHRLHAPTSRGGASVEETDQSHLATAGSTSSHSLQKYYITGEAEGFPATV
In short: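 MCF7-derived receptor extract, radiolabelled ligand, competitive displacement. Read: scintillation counts at 18 h. DMSO = negative control/baseline. Primary 25 uM duplicate; follow-up concentration–response.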

[9] = target: rat Thyrotropin Releasing Hormone Receptor (TRH), Trhr (gene 25570) (UniProt Q01717); assay: NVS_GPCR_rTRH: NovaScreen (NVS) G Protein-Coupled Receptor Assay for rat Thyrotropin Releasing Hormone Receptor (TRH) (AID 2283329);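 further: hit means lower bound tracer signal versus DMSO baseline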
In short: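 Cell-free radioligand binding on rat forebrain membranes; bound tracer measured by filter-based scintillation counting 4 hours after dosing. Loss of signal versus DMSO baseline indicates displacement; primary screen at 25 uM in duplicate, actives then run in concentration series.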

[10] = NVS_IC_rCaBTZCHL: NovaScreen (NVS) Ion Channel Assay for Calcium Channel, Type L, Benzothiazepine Site (CaBTZCHL) (AID 2283337)
In short: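 Benzothiazepine-site binding was assessed in a tissue-derived, cell-free rat cortical membrane system. After 1.5 h exposure, radioactivity retained on filters was quantified by scintillation; positive and negative controls accompanied every plate.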

[11] = target: rat Gamma-Aminobutyric Acid Type A Receptor, Non-Selective (GABAR-NonSelective), Gabra1 (gene 29705) (UniProt P62813); assay: NVS_LGIC_rGABAR_NonSelective: NovaScreen (NVS) Ligand-Gated Ion Channel Assay for rat Gamma-Aminobutyric Acid Type A Receptor, Non-Selective (GABAR-NonSelective) (AID 2283326)
In short: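 Compounds were first screened in duplicate at 25 uM, with actives run as singleton concentration series (max 50 uM). Binding of a radioligand to rat whole-brain GABA-A preparation was measured by filtration and scintillation counting after 1 h, DMSO baseline.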

[12] = target: rat Glutamate, AMPA Site (AMPA), Gria1 (gene 50592) (UniProt P19490); assay: NVS_LGIC_rAMPA: NovaScreen (NVS) Ligand-Gated Ion Channel Assay for rat Glutamate, AMPA Site (AMPA) (AID 2283324)
In short: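 Screening at 25 uM in duplicate preceded concentration series reaching 50 uM for qualifying compounds. Radioligand displacement on rat forebrain membranes, 1 h, filter-based scintillation readout; reduced binding relative to DMSO.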

[13] = target: human Constitutive Androstane Receptor (CAR), NR1I3 (gene 9970) (UniProt Q14994); assay: NVS_NR_hCAR_Antagonist: NovaScreen (NVS) Nuclear Receptor Binding Assay for human Constitutive Androstane Receptor Antagonism (CAR) (AID 2283344)
In short: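 Single 25 uM duplicate primary screen, with concentration-series follow-up on actives. Cell-free binding format run in antagonist mode, TR-FRET signal taken 1 h post-dose; activity is signal loss relative to DMSO.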

[14] = target: Glutamate receptor ionotropic, kainate 1 (Rattus norvegicus) (UniProt P22756); assay: NVS_IC_rKAR: NovaScreen (NVS) Ion Channel Assay for rat Kainic Acid Receptors (KAR) (AID 2283334; active means hit-call score of the fitted dose curve at least 0.9, where 1 is the maximum; inactive means score below 0.9)
Glutamate receptor ionotropic, kainate 1 (Rattus norvegicus), sequence (P22756 whole entry, looked up): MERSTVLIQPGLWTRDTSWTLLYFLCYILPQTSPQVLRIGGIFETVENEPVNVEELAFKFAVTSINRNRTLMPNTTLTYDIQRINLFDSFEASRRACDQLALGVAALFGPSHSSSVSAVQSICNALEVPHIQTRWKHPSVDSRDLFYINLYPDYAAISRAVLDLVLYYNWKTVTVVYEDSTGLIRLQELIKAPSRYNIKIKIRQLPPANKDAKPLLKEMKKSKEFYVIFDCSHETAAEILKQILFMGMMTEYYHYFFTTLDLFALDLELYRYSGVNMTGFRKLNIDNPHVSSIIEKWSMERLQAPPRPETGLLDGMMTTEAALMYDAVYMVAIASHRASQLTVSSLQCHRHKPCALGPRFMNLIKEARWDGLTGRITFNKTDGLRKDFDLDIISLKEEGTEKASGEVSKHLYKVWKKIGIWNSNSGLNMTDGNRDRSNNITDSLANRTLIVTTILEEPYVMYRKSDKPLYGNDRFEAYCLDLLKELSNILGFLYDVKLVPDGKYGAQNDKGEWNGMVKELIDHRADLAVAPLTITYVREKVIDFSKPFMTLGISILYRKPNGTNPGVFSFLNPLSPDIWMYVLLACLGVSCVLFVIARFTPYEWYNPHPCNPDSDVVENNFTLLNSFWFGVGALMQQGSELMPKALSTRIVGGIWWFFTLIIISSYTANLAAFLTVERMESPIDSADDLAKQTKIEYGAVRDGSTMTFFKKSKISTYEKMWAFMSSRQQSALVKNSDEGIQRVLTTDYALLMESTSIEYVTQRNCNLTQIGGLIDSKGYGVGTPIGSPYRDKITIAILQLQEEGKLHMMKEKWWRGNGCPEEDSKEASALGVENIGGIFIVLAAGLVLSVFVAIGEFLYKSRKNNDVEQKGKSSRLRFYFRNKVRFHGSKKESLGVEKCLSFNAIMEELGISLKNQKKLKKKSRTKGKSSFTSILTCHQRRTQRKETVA
In short: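 Rat forebrain membrane preparation incubated 1 h with radioligand and test chemical; bound signal read by filtration and scintillation. Single-concentration screen at 25 uM, then concentration series to 50 uM maximum.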

[15] = target: human Androgen Receptor (AR), AR (gene 367) (UniProt P10275); assay: NVS_NR_hAR: NovaScreen (NVS) Nuclear Receptor Binding Assay for human Androgen Receptor (AR) (AID 2283332)
human Androgen Receptor (AR), AR (gene 367), sequence (P10275 whole entry, looked up): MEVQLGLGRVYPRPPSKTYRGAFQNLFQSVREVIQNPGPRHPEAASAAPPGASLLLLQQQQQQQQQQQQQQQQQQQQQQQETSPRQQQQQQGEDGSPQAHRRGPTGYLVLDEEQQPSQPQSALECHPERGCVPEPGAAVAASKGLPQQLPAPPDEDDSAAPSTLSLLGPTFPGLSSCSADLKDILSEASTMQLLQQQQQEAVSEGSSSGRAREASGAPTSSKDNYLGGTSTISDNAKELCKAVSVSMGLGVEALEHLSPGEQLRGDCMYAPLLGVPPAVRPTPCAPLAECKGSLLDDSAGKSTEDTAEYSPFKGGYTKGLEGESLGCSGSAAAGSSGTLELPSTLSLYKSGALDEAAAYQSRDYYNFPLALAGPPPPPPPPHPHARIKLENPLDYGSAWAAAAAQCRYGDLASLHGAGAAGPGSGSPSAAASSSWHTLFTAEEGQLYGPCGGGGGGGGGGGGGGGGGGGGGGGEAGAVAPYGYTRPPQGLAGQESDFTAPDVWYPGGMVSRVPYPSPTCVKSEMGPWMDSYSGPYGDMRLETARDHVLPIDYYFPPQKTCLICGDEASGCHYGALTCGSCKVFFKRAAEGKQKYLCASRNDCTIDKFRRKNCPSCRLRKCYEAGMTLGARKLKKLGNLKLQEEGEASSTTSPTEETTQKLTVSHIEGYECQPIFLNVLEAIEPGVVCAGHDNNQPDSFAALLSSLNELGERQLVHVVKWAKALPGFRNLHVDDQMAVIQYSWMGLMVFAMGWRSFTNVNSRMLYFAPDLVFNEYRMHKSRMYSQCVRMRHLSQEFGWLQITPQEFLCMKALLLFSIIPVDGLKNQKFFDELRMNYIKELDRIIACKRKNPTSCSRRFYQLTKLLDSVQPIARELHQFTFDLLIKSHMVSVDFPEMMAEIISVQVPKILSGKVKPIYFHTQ
In short: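 LnCAP cell-free extract; radioligand displacement read by scintillation counting after 20 h. Primary screen single concentration 25 uM in duplicate, actives then run as concentration series; loss-of-signal fitted relative to DMSO baseline.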

[16] = target: bovine Gamma-Aminobutyric Acid Type A Receptor Agonist (GABAR Agonist), GABRA1 (gene 780973) (UniProt P08219); assay: NVS_LGIC_bGABAR_Agonist: NovaScreen (NVS) Ligand-Gated Ion Channel Assay for bovine Gamma-Aminobutyric Acid Type A Receptor Agonist (GABAR Agonist) (AID 2283338)
bovine Gamma-Aminobutyric Acid Type A Receptor Agonist (GABAR Agonist), GABRA1 (gene 780973), sequence (P08219 whole entry, looked up): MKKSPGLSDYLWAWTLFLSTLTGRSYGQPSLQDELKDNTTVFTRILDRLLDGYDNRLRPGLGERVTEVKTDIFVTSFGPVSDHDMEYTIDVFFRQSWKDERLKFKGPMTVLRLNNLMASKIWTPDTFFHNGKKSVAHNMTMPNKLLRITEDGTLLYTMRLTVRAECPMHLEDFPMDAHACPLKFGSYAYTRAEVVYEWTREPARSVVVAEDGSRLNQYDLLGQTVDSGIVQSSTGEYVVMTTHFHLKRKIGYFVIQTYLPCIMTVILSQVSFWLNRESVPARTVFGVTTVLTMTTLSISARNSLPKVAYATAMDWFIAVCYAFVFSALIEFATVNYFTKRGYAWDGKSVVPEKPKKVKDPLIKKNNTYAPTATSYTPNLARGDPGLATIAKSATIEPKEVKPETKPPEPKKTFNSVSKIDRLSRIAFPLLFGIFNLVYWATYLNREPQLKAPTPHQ
In short: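 Radioligand binding to bovine cerebellar membranes in agonist format, read by filter-based scintillation counting after 1 h. Primary screen in duplicate at 25 uM, with actives followed in concentration series. Gain of signal versus DMSO.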

[17] = target: Small conductance calcium-activated potassium channel protein 1 (Rattus norvegicus) (UniProt P70606); assay: NVS_IC_rKCaCh: NovaScreen (NVS) Ion Channel Assay for rat Potassium Channel, Ca2+ Act., VI (KCaCh) (AID 2283336)
In short: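 Filter-based scintillation counting of radioligand bound to rat forebrain membrane preparations, measured 1 h after compound addition. Primary screen used 25 uM in duplicate, with concentration-response follow-up; signal decrease relative to DMSO marks activity.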

[18] = target: Voltage-gated inwardly rectifying potassium channel KCNH2 (Homo sapiens) (UniProt Q12809); assay: NVS_IC_hKhERGCh: NovaScreen (NVS) Ion Channel Assay for human Potassium Channel ERG (KhERGCh) (AID 2283333)
In short: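 Membranes from CHO cells expressing human ERG; displacement of radioligand measured by filtration and scintillation after 0.75 h. Single-concentration duplicate screen at 25 uM, then concentration-response for actives; DMSO baseline.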

[19] = target: rat Glycine Receptor, Strychnine-sensitive (GlyRStrySens), Glra1 (gene 25674) (UniProt P07727); assay: NVS_LGIC_rGlyRStrySens: NovaScreen (NVS) Ligand-Gated Ion Channel Assay for rat Glycine Receptor, Strychnine-sensitive (GlyRStrySens) (AID 2283341)
In short: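 Radioligand displacement on rat spinal cord membranes, 1 hr, filter scintillation read-out. Single-concentration duplicate screen at 25 uM; chemicals meeting threshold (e.g., 30% inhibition) rerun in concentration-response up to 50 uM. Loss of binding fitted versus DMSO.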

CC(C)(O)c1coc(S(=O)(=O)NC(=O)Nc2c3c(cc4c2CCC4)CCC3)c1
outcome [1]: inactive

CCc1cc(SCc2sc(-c3ccc(C(F)(F)F)cc3)nc2CN2CCN(c3ccc(OC)cc3)CC2)ccc1OCC(=O)O
outcome [1]: inactive
AC50 [2]: 1.81 µM (active)
outcome [3]: inactive
AC50 [4]: 40.3 µM (active)
AC50 [5]: 29 µM (active)

C=CCCCCCCCCC(=O)O
outcome [6]: inactive
outcome [7]: inactive
outcome [8]: inactive

O=C(NS(=O)(=O)/C=C/c1ccccc1)c1ccc(F)cc1Cl
AC50 [9]: 0.0025 µM (active)

CC(C)CCO
AC50 [1]: 15.8 µM (active)

CCn1nc(Cc2ccccc2)cc1C1CCN(C[C@H]2C[C@H](N(C)[C@@H](C(=O)O)C(C)C)C[C@@H]2c2cccc(F)c2)CC1
AC50 [1]: 8.22 µM (active)
outcome [2]: inactive
AC50 [10]: 16.2 µM (active)

CCN(C(=O)c1cc(C)cc(OC[C@H](C)Nc2ccncc2)c1)C(C)C
AC50 [11]: 1.13 µM (active)
AC50 [1]: 12.5 µM (active)
AC50 [10]: 6.56 µM (active)

CC(C)=CCCC(C)=CC=O
outcome [12]: inactive
outcome [8]: inactive

Nc1nc2ncc(CNc3ccc(C(=O)N[C@@H](CCC(=O)O)C(=O)O)cc3)nc2c(=O)[nH]1
outcome [5]: inactive

CN(C)c1ccc(N=NS(=O)(=O)O)cc1
outcome [13]: inactive

On1ccccc1=S
outcome [14]: inactive

Oc1ccc2c(c1)-c1ccccc1C2
AC50 [15]: 6.89 µM (active)
AC50 [4]: 25 µM (active)
AC50 [5]: 8.77 µM (active)

O=C(O)c1cc(N=Nc2ccc(S(=O)(=O)Nc3ccccn3)cc2)ccc1O
AC50 [2]: 0.655 µM (active)
AC50 [5]: 5.35 µM (active)

CCCN(C1CCN(C(=O)C2CCNCC2)CC1)[C@@H]1CCc2ccc(OC)cc2C1
outcome [10]: inactive

CCOc1cccc(-n2cc(C(=O)N3CCN(c4cc(C(=O)O)c5ccccc5c4)CC3)nc2-c2ccc(C)cc2)c1
AC50 [1]: 3.71 µM (active)
AC50 [2]: 9.73 µM (active)
AC50 [5]: 20.4 µM (active)

O=C(O)CCN(C1(C(=O)NO)CCCC1)S(=O)(=O)c1ccc(Oc2ccc(F)cc2)cc1
AC50 [16]: 7.72 µM (active)

CCOCCO
outcome [17]: inactive

CNS(=O)(=O)c1cc(C(=O)N2CCC(CCN3C4CCC3CC(n3c(C)nc5ccccc53)C4)(c3cccc(F)c3)CC2)c(Cl)cc1F (stereo unspecified)
AC50 [10]: 7.92 µM (active)
AC50 [5]: 11.3 µM (active)

CC(C)CC(C)(O)C#CC(C)(O)CC(C)C (stereo unspecified)
outcome [18]: inactive

Cc1c(-c2cccnc2)c2ccccc2n1CCCCC(=O)O
AC50 [2]: 9.13 µM (active)

CC[C@H](C)C(=O)O[C@H]1C[C@@H](C)C=C2C=C[C@H](C)[C@H](CC[C@@H]3C[C@@H](O)CC(=O)O3)[C@H]21
AC50 [5]: 24.9 µM (active)

Cn1cnc([N+](=O)[O-])c1Sc1ncnc2nc[nH]c12
outcome [8]: inactive

CCCCCCCCCCCCCCCO
outcome [16]: inactive

O=P(OC(CCl)CCl)(OC(CCl)CCl)OC(CCl)CCl
AC50 [1]: 2.01 µM (active)
AC50 [2]: 2.36 µM (active)
AC50 [4]: 8.22 µM (active)
AC50 [5]: 13.3 µM (active)
outcome [8]: inactive

CC(C)=CCCC(C)CCO (stereo unspecified)
outcome [8]: inactive

CC(=O)OC[C@H]1O[C@@](COC(C)=O)(O[C@H]2O[C@H](COC(C)=O)[C@@H](OC(C)=O)[C@H](OC(C)=O)[C@H]2OC(C)=O)[C@@H](OC(C)=O)[C@@H]1OC(C)=O
outcome [16]: inactive

CC(C)=CCC/C(C)=C/CO
outcome [5]: inactive

CCCCCCc1ccc(O)cc1O
AC50 [15]: 8.25 µM (active)
outcome [5]: inactive

Nc1cccc(N)c1
AC50 [16]: 6.48 µM (active)

CC/C(=C\C(=N/O)C(N)=O)C(C)[N+](=O)[O-] (stereo unspecified)
outcome [19]: inactive
outcome [7]: inactive

COC(=O)CC(=O)OC
outcome [14]: inactive

Cc1ccc(C)c(O)c1
outcome [16]: inactive

CCC(C)(C)C(=O)O[C@H]1C[C@@H](C)C=C2C=C[C@H](C)[C@H](CC[C@@H]3C[C@@H](O)CC(=O)O3)[C@H]21
outcome [14]: inactive
outcome [8]: inactive

CCOC(=O)COc1ccc2c(c1)CC(NCC(O)c1cccc(Cl)c1)CC2 (stereo unspecified)
AC50 [18]: 21.5 µM (active)
outcome [8]: inactive

CC[C@H]1CC[C@H](NCc2cc3c(cc2OC)[C@H]2C[C@H]2C(=O)N3C)[C@H](c2ccccc2)N1
AC50 [10]: 3.79 µM (active)
outcome [8]: inactive

Reference: PubChem BioAssay (EPA / NIEHS)
